The campaign covered roughly 48,000 compounds. About 13,000 (27%) showed an effect of 50% or more. The list shows a part of the results.
Test system: Wolbachia pipientis
Test: Anti-Wolbachia Cell-Based Screen
Type: functional
Parameters: scale not given: in the data most compounds retested in dose-response had high values
Details: 5 µM

SMILES	Percent Effect [%]
NS(=O)(=O)CCCC(=O)N1CCC2(CC1)c1ccccc1CC2O (configuration not stated)	-16.64
CC(CNC(=O)NCc1ccc2c(c1)OCO2)CC1(C)OCCO1 (configuration not stated)	-13.46
Cc1nc(C)n(CC2CCCN2CCc2cccs2)n1 (configuration not stated)	-19.79
CCOCCC(=O)N(C)CC1Cc2ccccc2CN1C (configuration not stated)	13.82
Cc1nn(C)c(C)c1CC(=O)N1CCC(Nc2cccnn2)CC1	-9.502
COc1ccc(-c2cc3cccn(CC(=O)N4CCOCC4)c-3n2)cc1	153.8
CC(C)c1nccn1C1CCCN(C(=O)c2ccc3c(c2)COC3)C1 (configuration not stated)	-6.912
O=C1CN(Cc2nnc(-c3ccccc3Br)o2)CCN1	-2.201
CCC1CCC(N(Cc2cc(=O)n(C)c(=O)n2C)C2CC2)CC1 (configuration not stated)	-6.586
CCn1cc(CN2CC3CCCN3C[C@H]2C)c(C)n1 (some centres not stated)	-10.13
Cc1noc2ncnc(N3CCC(O)(Cn4ccnc4)CC3)c12	-11.6
COCCOC[C@]1(CNCc2ccc(OC)cc2)C[C@@H](O)[C@@H](O)C1.Cl	6.755
Cc1occc1C(=O)N1CCO[C@H]2[C@H](Oc3cccnc3)CC[C@@H]21.O=C(O)C(F)(F)F	-18.12
O=C(CO)N1CCC(CCc2ccnc(Nc3cnccn3)c2)CC1	125.8
Cc1nc(C(=O)N2CCN(S(C)(=O)=O)[C@@H]3CS(=O)(=O)C[C@@H]32)cs1	-1.846
Cc1nc([C@@H]2C[C@@H]3CCN(C(=O)Cc4ccsc4)C[C@H]3O2)no1	-14.45
Cn1cc(CN2CCO[C@@H]3CN(C4CCCC4)C[C@@H]3C2)cn1.O=C(O)C(F)(F)F.O=C(O)C(F)(F)F	-1.397
O=C(c1ccncc1)N1CCc2onc(CN3CCCC3)c2C1	-9.45
O=S(=O)(NCc1ccccc1Cn1cncn1)N1CCCCCC1	113.8
COc1ccc(-c2ccc(C3CNCCO3)nc2)cc1.Cl (configuration not stated)	122.1
CN(Cc1nncn1C)C(=O)c1cc(COc2ccccc2F)[nH]n1	-12.02
Cc1ccc(O)c(CNC2CCc3nc(C)nn3C2)n1 (configuration not stated)	92.84
Cc1nn(C)c(Cl)c1C1CCCN1C(=O)c1ccoc1C (configuration not stated)	103.1
CC1CN(CCc2ccccn2)CCN1c1ccc2nncn2n1 (configuration not stated)	129.7
CC(C)N(Cc1ccc(C(=O)O)o1)C(C)C.Cl	-3.405
Cc1noc(CCCC(=O)Nc2cc(C(F)(F)F)c[nH]c2=O)n1	11.68

SMILES	Percent Effect [%]
Cc1cnccc1N1CCCN(C(=O)CCc2n[nH]c(C)c2C)CC1	-9.911
CC(C)Cc1noc(CN2CCN(C(=O)c3ccco3)CC2)n1	-2.17
CNC(=O)C1CCN(Cc2cc3c(cc2O)CCC3)CC1	6.264
O=C(NCCNc1ccccn1)NC1CCOC2(CCCCC2)C1 (configuration not stated)	-19.85
COc1ccccc1-c1noc(CNc2ccc(F)cc2OCCO)n1	0.4936
COc1ccc(NC(=O)Cn2nc(C)c(C)cc2=O)cc1	-2.265
CN(CC(=O)N1CCCC1Cn1cccn1)C1CC1 (configuration not stated)	-6.628
O=C(CC1CC1)N1CCCn2nnc(CNc3ncccn3)c2C1	92.45
Cc1c(C)n(CC(O)CN2CCC(O)CC2)c2c(Cl)cccc12 (configuration not stated)	9.661
CC(=O)NCCNC(=O)NCC1Cc2ccccc2O1 (configuration not stated)	101.6
Cc1nc(CN2Cc3nccn3CC(CN3CCCC3)C2)cs1.O=C(O)C(F)(F)F.O=C(O)C(F)(F)F (configuration not stated)	-3.569
CSCCC1CC(=O)Nc2cc(O)c(C)cc21 (configuration not stated)	3.121
CCOCCCC(=O)Nc1cc(C(N)=O)ccc1N1CCCCC1	2.668
CN(Cc1cscn1)C1CCN(C(=O)OC(C)(C)C)CC1	-0.6066
CCc1nc(C)c(C2CC(=O)Nc3c2c(-c2ccccn2)nn3C)[nH]1 (configuration not stated)	6.33
O=C(NCc1cccs1)C1CN(C(=O)c2cccs2)CC12CCOCC2 (configuration not stated)	-10.89
CN(C)CC(=O)N1CCO[C@@H]2CC(COCc3ccncc3)C[C@H]21 (some centres not stated)	100.6
CN(Cc1ccncc1)C1CCC[C@@H]2CN(c3ncccn3)C[C@H]12 (some centres not stated)	-7.905
Cc1cc(C(=O)N2C[C@H]3CCC[C@@]3(CO)C2)c2ccc(F)cc2n1	-33.96
Cn1nc(C(=O)NC2CC(C)(C)NC(C)(C)C2)cc1NC(=O)C1CC1	-0.3555
Cc1ccc(C(=O)N(C)CCNS(C)(=O)=O)cc1Br	-2.447
COc1ccc(C(=O)N(C)Cc2nnc3ccccn23)c(OC)c1OC	155.5
CCNc1ncc(C(=O)Nc2nnc(N3CCCCC3)[nH]2)s1	22.13
Cn1cc(CN2CCC(F)(F)C3(CCN(c4cccnc4)C3)C2)cn1.O=C(O)C(F)(F)F.O=C(O)C(F)(F)F (configuration not stated)	116.7
C[C@H]1CN2C[C@H](O)CC2CN1Cc1ccc2nccnc2c1.Cl (some centres not stated)	75.9
c1cc(CN2CCCC2)cc(-n2ccnc2-c2ccncc2)c1	-6.612

Reference: ChEMBL document CHEMBL3988442, “University of Dundee, Small-Polar-MMV Screening Library” (2021)
